JMJD2A Tudor: inhibitors of human JMJD2A Tudor domain. O75164. AlphaScreen JMJD2A-Tudor / H3K4me3 peptide binding. Potency, µM (top dose mostly 114 µM), for the others: at the top dose activity change, negative = inhibition, hits mostly inhibitors. 4.4% of 390,000 active. AID 504339; further: on the % scale 0 is the no-effect control and ±100 the full control effect; nearly all actives have a fitted effect of over 50% in size
Target sequence (O75164 whole entry, looked up, the tested form may be a part): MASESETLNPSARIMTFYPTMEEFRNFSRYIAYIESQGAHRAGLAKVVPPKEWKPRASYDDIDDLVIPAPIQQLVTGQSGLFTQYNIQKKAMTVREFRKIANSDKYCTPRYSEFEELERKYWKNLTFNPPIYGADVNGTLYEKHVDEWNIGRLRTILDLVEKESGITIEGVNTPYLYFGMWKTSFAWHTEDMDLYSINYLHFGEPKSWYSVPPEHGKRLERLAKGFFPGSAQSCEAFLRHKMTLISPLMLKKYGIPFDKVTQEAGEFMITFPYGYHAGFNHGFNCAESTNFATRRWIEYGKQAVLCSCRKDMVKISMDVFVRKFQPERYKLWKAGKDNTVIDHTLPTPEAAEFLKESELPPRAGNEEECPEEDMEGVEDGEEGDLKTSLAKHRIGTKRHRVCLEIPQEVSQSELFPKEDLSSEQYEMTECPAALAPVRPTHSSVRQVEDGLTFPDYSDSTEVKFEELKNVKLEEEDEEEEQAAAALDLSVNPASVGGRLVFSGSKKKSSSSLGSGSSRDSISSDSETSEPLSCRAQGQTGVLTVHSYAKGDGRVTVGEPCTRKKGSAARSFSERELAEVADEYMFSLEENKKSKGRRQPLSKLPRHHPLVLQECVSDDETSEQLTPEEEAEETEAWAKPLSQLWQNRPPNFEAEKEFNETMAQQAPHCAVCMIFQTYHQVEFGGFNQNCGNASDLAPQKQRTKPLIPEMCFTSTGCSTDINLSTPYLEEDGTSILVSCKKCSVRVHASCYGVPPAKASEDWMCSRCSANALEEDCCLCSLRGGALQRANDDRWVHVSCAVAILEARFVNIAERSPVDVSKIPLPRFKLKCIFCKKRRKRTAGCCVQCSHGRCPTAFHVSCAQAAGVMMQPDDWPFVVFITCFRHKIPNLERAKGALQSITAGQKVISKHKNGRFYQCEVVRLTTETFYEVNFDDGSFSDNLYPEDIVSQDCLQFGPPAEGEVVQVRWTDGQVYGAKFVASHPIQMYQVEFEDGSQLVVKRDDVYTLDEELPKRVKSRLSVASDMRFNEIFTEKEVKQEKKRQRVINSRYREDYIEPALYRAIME
Sfp inh: Sfp phosphopantetheinyl transferase inhibition. Q9F4F7. Biochemical Sfp PPTase activity, qHTS. Potency, µM, without a hit: largest response in the series, negative = inhibition, most hits filed as inhibitors. 3.5% of 310,000 active. AID 1490;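 further: the enzyme is Sfp with the accession as filed and its product quenches rhodamine fluorescence; 0% = enzyme reaction without inhibitor and -100% = no enzyme wells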
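Compounds were incubated with enzyme (final 15 nM) for 15 min at room temperature before substrate addition started the reaction. Fluorescence at 525 nm excitation, 598 nm emission was recorded immediately and after 30 minutes.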
BAZ2B inh: blocks human BAZ2B; Q9UIF8; AlphaScreen BAZ2B-H3K14Ac peptide displacement; AID 504333; 4.4% of 360,000 active; Potency, µM (top dose mostly 114 µM), for inactives: at the top dose activity change, negative = inhibition, usual class: inhibitors; further: on the % scale 0 is the no-effect control and ±100 the full control effect; nearly all actives have a fitted effect of over 60% in size
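Compounds, titrated to a top concentration of 110 uM, were incubated 30 min at room temperature with preformed BAZ2B/acetyl-K14 H3 peptide complex (50 nM each). Proximity signal was measured by AlphaScreen after 20 min with beads.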
G9a inh: G9a (human) methyltransferase inhibition; G9a H3K9 monomethylation, AlphaScreen, 2 h; Potency, µM (series often up to 102 µM), for inactives: at the highest dose activity, negative = inhibition, most hits filed as inhibitors; 8.8% of 350,000 active; AID 504332; further: on the % scale 0 is the no-effect control and ±100 the full control effect; nearly all actives have a fitted effect of over 75% in size
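Quantitative HTS format: methyltransferase activity on a biotin-tagged H3K9 peptide is measured by AlphaScreen, using a rabbit anti-monomethyl-H3K9 antibody with streptavidin donor and anti-IgG acceptor beads. Final levels are 20 nM enzyme, 500 nM peptide, 20 uM SAM; 2 h RT.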
L3MBTL1 block: L3MBTL1 (human) inhibition | AID 485360 | Potency, µM (highest dose often 57.1 µM), inactives show at the top dose activity, negative = inhibition, hits mostly inhibitors | 0.66% of 230,000 active | Q9Y468 | AlphaScreen L3MBTL1–H3K9me1 peptide binding; further: on the % scale 0 is the no-effect control and ±100 the full control effect; nearly all actives have a fitted effect of over 60% in size
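L3MBTL1 50 nM + b-AHA-H3(1-15)K9me1 75 nM, 30 min RT; compound added, 30 min RT; streptavidin donor/Ni-chelate acceptor beads 10 ug/mL each final, 30 min RT dark; AlphaScreen read.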
HP1b chromo inh: blocks HP1-beta chromodomain binding to methylated histone tails | P83916 | AlphaScreen HP1-beta / biotin-H3K9me3 peptide binding | Potency, µM (highest dose often 114 µM), inactives show at the top dose activity change, negative = inhibition, usual class: inhibitors | 0.56% of 390,000 active | AID 540317; further: nearly all actives have a fitted effect of over 70% in size
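Compound inhibition of the preformed complex between 50 nM HP1-beta and 50 nM biotinylated H3K9me3 peptide was read by AlphaScreen. Buffer was PBS pH 7.4 with 0.01% Tween-20. Incubations ran 30 min at room temperature, with 10 ug/mL donor/acceptor beads.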
* = called active by the depositor; [ ] = dose if it differs, or a comment. Shown are actives, neighbours in structure and some others; about 12% of the full set was active somewhere. The call rests on the fitted dose curve; in most records, active means well fitted curve in the direction sought with a large enough effect; inconclusive means small, poorly fitted or top-dose-only effect, or another doubt; inactive means no such curve, though single readings can be large; an effect the other way counts as inactive or inconclusive. Potency means the concentration at half of the fitted maximal effect.

Screening O=C(CSc1nnc(-c2ccccn2)n1Cc1ccco1)c1ccccc1 returned JMJD2A Tudor inconclusive, Sfp inh -15%, BAZ2B inh inconclusive, G9a inh 40µM*, L3MBTL1 block -5% and HP1b chromo inh 7%.
Cc1nc(SCC(=O)Nc2ccccc2C)cc(-c2ccccc2)n1 was read as JMJD2A Tudor -17%, BAZ2B inh -2%, G9a inh 6%[59 µM] and HP1b chromo inh 10%.
Screening CCOc1cc(CNc2ccc(O)cc2)ccc1OCc1ccc(Cl)cc1Cl returned JMJD2A Tudor 79µM*, Sfp inh inconclusive, BAZ2B inh inconclusive, G9a inh inconclusive, L3MBTL1 block inconclusive and HP1b chromo inh -38%.
For Cc1ccc(C(=O)CC(c2cccs2)S(=O)(=O)c2ccc(C)cc2)cc1 (stereo not given) the results were JMJD2A Tudor 2%, Sfp inh 2%, BAZ2B inh -5%, G9a inh -28%[59 µM], L3MBTL1 block 3% and HP1b chromo inh 17%.
Screening Cc1cccc(Oc2ccc(NC(=O)CCC(=O)OCC(=O)c3ccc(Br)cc3)cc2)c1C returned JMJD2A Tudor -18%, BAZ2B inh -1%, G9a inh -33%[59 µM] and HP1b chromo inh 5%.
Cc1ccc(S(=O)(=O)/N=C(\N)Nc2nc(C)c3ccccc3n2)cc1 was read as JMJD2A Tudor -25%, Sfp inh 89µM*, BAZ2B inh -7%, G9a inh 12%, L3MBTL1 block -10% and HP1b chromo inh 14%.
`c1ccc(-c2ccccc2OCCOCCN2CCNCC2)cc1` gave JMJD2A Tudor -2%, Sfp inh 20µM*, BAZ2B inh 22µM*, L3MBTL1 block -1% and HP1b chromo inh -7%.
For C=CCNC(=O)N1CCc2[nH]c3ccc(F)cc3c2C1 the results were JMJD2A Tudor -23%, Sfp inh -2%, BAZ2B inh -13%, G9a inh -14% and HP1b chromo inh 44%.
For Cc1ccc(NC(=O)CN(C)C(=O)c2ccc3[nH]c4c(c3c2)CC(C)CC4)cc1 (stereo not given) the results were JMJD2A Tudor 45µM*, BAZ2B inh inconclusive, G9a inh inconclusive, L3MBTL1 block -16% and HP1b chromo inh inconclusive.
For CC1=CC(c2ccc(Cl)cc2)n2nc(N3C(=O)CCC3=O)nc2N1 (stereo not given) the results were JMJD2A Tudor inconclusive, Sfp inh -5%, BAZ2B inh 4%, G9a inh inconclusive, L3MBTL1 block -7% and HP1b chromo inh 14%.
For CCc1ccc(C(=O)CC2(O)C(=O)N(CCc3ccccc3)c3ccc(Cl)cc32)cc1 (stereo not given) the results were JMJD2A Tudor -16%, BAZ2B inh -4%, G9a inh -2%[59 µM] and HP1b chromo inh 15%.
For CN1CCN(NS(=O)(=O)c2cccs2)CC1 the results were JMJD2A Tudor -6%, Sfp inh 1%, BAZ2B inh 6%, G9a inh 1.4µM*, L3MBTL1 block -5% and HP1b chromo inh 36%.
For Cc1ccc(S(=O)(=O)Nc2ccsc2C#N)cc1 the results were JMJD2A Tudor -5%, Sfp inh 9%, BAZ2B inh inconclusive, G9a inh 40µM* and HP1b chromo inh 35%.
For CCC(=O)c1c[nH]c(C(=O)NCc2ccccc2OC)c1 the results were JMJD2A Tudor -11%, Sfp inh 24%, BAZ2B inh 79µM*, G9a inh 0% and HP1b chromo inh 38%.
Screening Cc1ccc2nc(Cl)c3cc(C(=O)N4CCCC(C)C4)sc3c2c1 (stereo not given) returned JMJD2A Tudor 20%, BAZ2B inh 2%, G9a inh 35%[59 µM] and HP1b chromo inh 60%.
For CC1CCCN(C(=O)C2CCN(CCCc3ccccc3)CC2)C1 (stereo not given) the results were JMJD2A Tudor 3.5µM*, Sfp inh inconclusive, BAZ2B inh inconclusive, G9a inh 16µM*, L3MBTL1 block 36% and HP1b chromo inh inconclusive.
Screening CN(C)CC(=O)c1c[nH]c2ccccc12 returned JMJD2A Tudor 50µM*, Sfp inh 15%, BAZ2B inh -23%, G9a inh 27%[0.501 µM], L3MBTL1 block 9% and HP1b chromo inh 19%.
Screening CCN(CC)CCNc1ncnc2c1sc1nc(N3CCOCC3)c3c(c12)CCCC3 returned JMJD2A Tudor inconclusive, Sfp inh 4%, BAZ2B inh -32%, G9a inh 35µM*, L3MBTL1 block -26% and HP1b chromo inh -16%.
Cc1cc(C)c2ccc(C)[n+]([O-])c2c1O was read as JMJD2A Tudor -16%, Sfp inh -18%, BAZ2B inh inconclusive, G9a inh 13µM*, L3MBTL1 block -2% and HP1b chromo inh 8%.
`CCOc1cccc(C2/C(=C(/O)c3ccc4c(c3)CC(C)O4)C(=O)C(=O)N2CCN2CCOCC2)c1` (stereo not given) gave JMJD2A Tudor -12%, Sfp inh -4%, BAZ2B inh -10%[57.1 µM], G9a inh inconclusive and HP1b chromo inh 24%.
`CCOC(=O)C1CCCCN1Cc1cc(Cl)ccc1O` (stereo not given) gave JMJD2A Tudor 16%, Sfp inh 3%, BAZ2B inh 17%, G9a inh -11%[59 µM] and HP1b chromo inh 85%.
Screening COc1ccccc1N1CCN(C(=O)c2cc(C(C)(C)C)oc2C)CC1 returned JMJD2A Tudor -24%, Sfp inh -22%, BAZ2B inh -18%, G9a inh inconclusive, L3MBTL1 block -12% and HP1b chromo inh -10%.
Screening COc1cccc2cc(-c3n[nH]c(=S)n3C)oc12 returned JMJD2A Tudor 7.9µM*, Sfp inh 4%, BAZ2B inh -28%, G9a inh 7.1µM* and HP1b chromo inh -12%.
COc1cc(N2N=C(c3ccccc3)CC2c2ccccc2)c(C=O)cc1C=O (stereo not given) was read as JMJD2A Tudor 32%, Sfp inh 11%, BAZ2B inh 36%, G9a inh -127%, L3MBTL1 block 6% and HP1b chromo inh 89%.
Cc1c(CNC2CCCCCC2)c(C(=O)O)c(C)n1Cc1c(F)cccc1Cl was read as JMJD2A Tudor -24%, BAZ2B inh -11%, G9a inh -7%[59 µM] and HP1b chromo inh 13%.
COC(=O)C1CCN(Cc2cc(=O)oc3cc(OC)ccc23)CC1 was read as JMJD2A Tudor 0%, Sfp inh 13%, BAZ2B inh 10%, G9a inh 5%[12.7 µM] and HP1b chromo inh 18%.
For CCOC(=O)C1=C(O)C(=O)N(c2ccc(S(N)(=O)=O)cc2)C1c1cccc([N+](=O)[O-])c1 (stereo not given) the results were JMJD2A Tudor -21%, Sfp inh -10%, BAZ2B inh -22%, G9a inh inconclusive, L3MBTL1 block 7% and HP1b chromo inh 20%.

Source: PubChem (National Center for Advancing Translational Sciences (NCATS))
